# Reference: PubChem BioAssay AID819 (Columbia University Molecular Screening Center, 2007)
# About 280 (0.3%) of roughly 94,000 compounds were called active.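 The calls were made as follows: active = activation above 40%, about the mean plus 3 SD, also judged a hit on visual image review; inconclusive = activation above 40% but not a hit on visual review; inactive = activation not above 40% and no visual hit.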 For the sample, actives were picked, then their nearest neighbours and some compounds at random.
# Assay: enhancers of NFkB p65 translocation in HUVEC – imaging, IL-1B stimulus, high-content imaging, primary screen (AID 819);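 also: percent activation is computed from the nuclear over cytoplasmic p65 intensity ratio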
# Conditions: HUVEC IL-1B NFkB p65 nuclear translocation imaging; at 2 µM; stronger effect = higher value
row,SMILES,activation
1,O=c1c2ccccc2nc2n1C(CSc1ccc(Cl)cc1)CN2 (centres undefined),-5.53% (inactive)
2,CCOC(=O)c1c(NC(=O)CCC(=O)NCc2ccco2)sc2c1CCCC2,1.18% (inactive)
3,CCCN1Cc2cccc(C(=O)Nc3ccc(S(=O)(=O)N4CCCCCC4)cc3)c2C1=O,7.44% (inactive)
4,Cc1ccccc1OC/C(O)=C(\C#N)c1nc2ccccc2[nH]1,-7.29% (inactive)
5,CN1CC(c2ccccc2)C2(COc3ccccc3C2=O)C12C(=O)Nc1ccccc12 (centres undefined),0.22% (inactive)
6,C=CCn1c(Cn2nnc3ccccc32)nnc1SCC(=O)N/N=C/c1cc(Br)cc(OC)c1O,-7.49% (inactive)
7,Cc1cc(C)cc(OCC(=O)NNC(=O)c2cc3ccccc3oc2=O)c1,-12% (inactive)
8,COc1ccccc1NC(=O)[C@H](COCc1ccccc1)NC(=O)OC(C)(C)C,8.44% (inactive)
9,Cc1nnc(SCC(=O)N/N=C/c2cn(-c3ccccc3)nc2-c2ccc(F)cc2)n1-c1ccccc1,-16.3% (inactive)
10,COc1ccc(OC)c(C(=O)c2coc3ccc(O)c(CN4CCOCC4)c23)c1,-5.05% (inactive)
11,Cc1sc(NC(=S)NC(=O)c2cccs2)nc1-c1ccc(CC(C)C)cc1,17.4% (inactive)
12,Cc1cc(O)cc(O)c1C(=O)Cc1cnn(-c2ccccc2)c1,-0.94% (inactive)
13,O=C(N/N=C/C=C/c1ccccc1)C1CC1(c1ccccc1)c1ccccc1 (centres undefined),4.51% (inactive)
14,CC(C)CNC(=S)NNC(=O)c1ccccc1OC(F)F,-19% (inactive)
15,S=C(NCCC1=CCCCC1)Nc1ccccc1,-10.4% (inactive)
16,COc1ccc(C(=O)n2nc(-c3ccc(Cl)cc3)nc2N)cc1OC,41.4% (active)
17,CN(C)/C(CN1CCCCC1)=C1\N=C(c2ccccc2)OC1=O,13.1% (inactive)
18,O=C(CN1CCSCC1)N/N=C/c1ccc(F)cc1F,6.22% (inactive)
19,Cc1ccc(CNC(=O)CCNC(=O)Cn2ccc3ccccc3c2=O)cc1,-10.3% (inactive)
20,CCOc1ccccc1C(=O)NCc1ccco1,8.02% (inactive)
21,N#Cc1cc([N+](=O)[O-])ccc1Oc1cccc(/C=N/NC(=O)c2ccc(Cl)cc2)c1,1.88% (inactive)
22,Brc1cnc(N2CCCC2)nc1N1CCCCC1,41.1% (active)
23,CCNC(=S)NNC(=O)Cc1ccccc1,0.95% (inactive)
24,OCCN(Cc1ccccc1)Cc1ccc(Cl)cc1,-4.34% (inactive)

row,SMILES,activation
1,COc1ccccc1C(=O)n1nc(-c2ccccc2)nc1N,13.8% (inactive)
2,CCOC(=O)c1c(NC(=S)NC(=O)c2ccco2)sc2c1CCCC2,53.7% (active)
3,O=C1OC(c2ccc(Cl)cc2)=N/C1=C\c1cccnc1,34.5% (inactive)
4,Cc1cccc(-n2ncc(C#N)c2-n2cccc2)c1,-2.16% (inactive)
5,CC(C)(CCl)C(=O)Nc1ccc(Sc2ccc(F)cc2)cc1,-5.55% (inactive)
6,COc1cnc(SCc2ccc(Cl)c(Cl)c2)nc1Cl,20.1% (inactive)
7,O=c1c(-c2ccc3c(c2)OCCO3)c(C(F)(F)F)oc2cc(O)cc(O)c12,9.87% (inactive)
8,CCCCOC(=O)Nc1sc2nc(C)cc(C)c2c1-n1cccc1,-1.73% (inactive)
9,Cc1nn(C)c(Oc2ccccc2)c1[N+](=O)[O-],-6.86% (inactive)
10,CCOC(=O)CC(=O)CSc1nc(-c2ccccc2)cc(-c2ccc(Cl)cc2)c1C#N,5.19% (inactive)
11,CC(C)(C)c1ccc(C(=O)NNC(=O)Cc2ccccc2)cc1,41.9% (active)
12,O=C(CN1C(=O)NC(Cc2ccccc2)(Cc2ccccc2)C1=O)NCC1CCCCC1,0% (inactive)
13,CCOC(=O)C1=C(c2ccccc2)N=C2SCC(=O)N2C1c1ccc(O)c(OC)c1 (centres undefined),22.6% (inactive)
14,CCOC(=O)CSc1ncc(-c2cccc(Cl)c2)cn1,4.13% (inactive)
15,COC(=O)c1cccc(-n2[nH]nnc2=S)c1,-3.54% (inactive)
16,Nc1ccc(-c2sc(N)nc2-c2ccccc2)cc1,-1.63% (inactive)
17,CC(=O)NC1=NN(C(C)=O)C(C)(c2ccc(Cl)s2)S1 (centres undefined),-0.11% (inactive)
18,O=C1C(=O)N(c2ccccc2)c2ccccc21,-1.05% (inactive)
19,CCOC(=O)c1c(NC(=O)CSc2nnc(CNc3ccc(C)cc3C)o2)sc(C)c1C,13.4% (inactive)
20,CCOC(=O)c1c(NC(=O)CSc2nnc(C)c(=O)[nH]2)sc2c1CCC2,-7.67% (inactive)
21,CC(=O)c1ccc2c(ccc3ccccc32)c1,8.21% (inactive)
22,O=S(=O)(c1ccc(F)cc1)n1ccc(-c2cnc(-c3ccccc3)s2)n1,5.1% (inactive)
23,O=[N+]([O-])c1ccc(Oc2ccc(F)cc2Br)c2ccncc12,-1.85% (inactive)
24,O=C(CN1CCN(S(=O)(=O)c2ccc3ccccc3c2)CC1)NC(=O)NC1CCCCC1,-3.21% (inactive)

row,SMILES,activation
1,CCC1(CC)NC(=O)N(CC(=O)OCC(=O)Nc2ccc(C(F)(F)F)cc2)C1=O,-31.3% (inactive)
2,CS(=O)(=O)N(CC(=O)Nc1ccc(F)cc1F)c1cccc([N+](=O)[O-])c1,2.79% (inactive)
3,Cc1ccc2c(c1)N(CC(=O)N(Cc1ccccn1)Cc1ccco1)C(=O)C(C(C)C)O2 (centres undefined),-18% (inactive)
4,COc1ccc(NC(=O)Cn2c(-c3ccc(OC)cc3)cn(-c3ccc(C)cc3)c2=O)cc1,5.6% (inactive)
5,CCN1CCN(Cc2c(O)ccc3c(=O)c(-c4ccc(OC)c(OC)c4)c(C(F)(F)F)oc23)CC1,65.5% (active)
6,CC(C)c1ccc(NC(=O)CCN2C(=O)c3ccc([N+](=O)[O-])cc3C2=O)cc1,6.09% (inactive)
7,CCCC1NC(=O)NC(C)=C1C(=O)OCC (centres undefined),-16.9% (inactive)
8,O=c1c2c(nc3nc[nH]n13)CCC2,17.9% (inactive)
9,Cc1cc([N+](=O)[O-])c(NC2CCCCC2)c([N+](=O)[O-])c1,3.11% (inactive)
10,CC(=O)c1cnn(-c2cc(Oc3ccc(F)cc3)ncn2)c1C,10.6% (inactive)
11,O=C(COC(=O)c1ccccc1NC(=O)c1ccco1)Nc1ccc2c(c1)OC(F)(F)O2,0.88% (inactive)
12,CC(Sc1nnc(Cc2ccc([N+](=O)[O-])cc2)o1)C(N)=O (centres undefined),0.99% (inactive)
13,O=C(Cn1cncn1)N/N=C/c1c2ccccc2cc2ccccc12,-10.3% (inactive)
14,CCN(CC)S(=O)(=O)c1ccc(N2CCOCC2)c(C(=O)O)c1,11.9% (inactive)
15,CCCCn1c(=S)[nH]c2cc(S(=O)(=O)N3CCCCC3)ccc21,6.8% (inactive)
16,COc1ccc(CC(=O)c2ccc(O)cc2O)cc1OC,3.51% (inactive)
17,COC(=O)CSc1nnc(-c2cccnc2)o1,-7.95% (inactive)
18,Clc1ccc(-c2nnc(-c3ccccc3)nc2N2CCSCC2)cc1,6.76% (inactive)
19,Cc1cc(-c2ccccc2)n2nc(C)c(-c3ccccc3)c2n1,-2.27% (inactive)
20,Cc1cccc(-c2nc3c(c(SCC(=O)N4CCOCC4)n2)CCCC3)c1,16.6% (inactive)
21,CCn1c(SC)nc(O)c(C(c2ccc(OC)c(O)c2)c2c(O)nc(SC)n(CC)c2=O)c1=O,59.4% (active)
22,CC(Oc1ccc(-c2ccccc2)c(F)c1)c1ccn(S(=O)(=O)c2cccc3ccccc23)n1 (centres undefined),-9.3% (inactive)
23,COc1ccc(CCNC(=S)NC(=O)/C=C/c2ccc(C)cc2)cc1OC,-6.74% (inactive)
24,COc1ccccc1OCCNc1cc(N2CCOCC2)ccc1[N+](=O)[O-],7.12% (inactive)

row,SMILES,activation
1,COc1cc(OC)cc(C(=O)NC2CCN(C(=O)N3c4ccccc4Sc4ccccc43)CC2)c1,1.07% (inactive)
2,COc1ccc(C(=O)n2nc(-c3ccc(C)cc3)nc2N)cc1OC,-6.6% (inactive)
3,Cc1ccc(NC(=O)C(C)c2cccc(C(=O)c3ccccc3)c2)cc1 (centres undefined),-0.9% (inactive)
4,CCOC(=O)c1c(C)oc2cc(Br)c(OCC(N)=O)cc12,-3.13% (inactive)
5,Cc1nnc(SCC(=O)NC(=O)NC2CCCC2)n1N,-1.65% (inactive)
6,CCOCCOCCC(C(=O)O)P(=O)(c1ccccc1)c1ccccc1 (centres undefined),2.8% (inactive)
7,CC(C)c1cc(C(N)=O)c(NC(=O)c2cccc(COc3ccc(Br)cc3)c2)s1,2.73% (inactive)
8,CCN1CCC(=NNC(=O)c2ccc(C)c([N+](=O)[O-])c2)CC1,9.79% (inactive)
9,CCC(C)n1c(-c2cc(OC)c(OC)c(OC)c2)nc2nc3ccccc3nc21 (centres undefined),6.63% (inactive)
10,Cc1nc2ccccc2c(-c2ccccc2)c1C(=O)c1ccccc1,9.37% (inactive)
11,Cc1nn(C)cc1/C=C1\CCC/C(=C\c2cn(C)nc2C)C1=O,-13.1% (inactive)
12,Cn1c2ccccc2n2c(=O)c(=O)n(CC(=O)c3ccc(F)cc3)nc12,47.4% (active)
13,Cc1cc2c(cc1C)N(C(=O)CN1C(=O)c3ccccc3C1=O)C(C)(C)c1ssc(=S)c1-2,17.4% (inactive)
14,CCOC(=O)C1=NNC2(c3ccc(Cl)cc3)C(=O)N(c3cc(C)cc(C)c3)C(=O)C12 (centres undefined),-2.6% (inactive)
15,Cc1cc(C)n(-c2c(F)c(F)c(COC(=O)c3ccccc3)c(F)c2F)n1,17.9% (inactive)
16,C/C(=N\NC(=O)c1ccc(C)cc1)C1C(=O)c2ccccc2C1=O,-6.49% (inactive)
17,O=C(CN1CCN(c2ccc(Cl)cc2)CC1)N1CCCC1,-4.06% (inactive)
18,O=c1nc2s/c(=C\c3ccco3)c(=O)n2nc1Cc1ccccc1,10.3% (inactive)
19,O=C(c1ccc(Cl)cc1)c1cnc(Nc2ccccc2)s1,-1.4% (inactive)
20,COc1ccc(CCN(C(=O)COc2ccccc2)c2nc(-c3ccccc3)cs2)cc1OC,4.5% (inactive)
21,CC(C)OC(=O)c1c(NC(=O)c2ccco2)sc2c1CCCC2,-2.72% (inactive)
22,Cc1ccnc(N2CCC(C(=O)NC3CCCCCC3)CC2)n1,-7.5% (inactive)
